# Data from publication PMC7862700, “An all-to-all approach to the identification of sequence-specific readers for epigenetic DNA modifications on cytosine”.
# Experiments:
# Experiment in all cases: DAPPL (digital affinity profiling via proximity ligation, sequencing); 10 mM Tris-HCl pH 7.5, 50 mM NaCl, 1 mM DTT, 4% glycerol, room temperature, 30 min; GST-TFs on glutathione beads, 16-mer random dsDNA library, 0.1% formaldehyde crosslink after washing; high values mean tight binding
# Conditions in all cases: protein: recombinant; tags: N-terminal GST; dsDNA, one strand shown
# FLI1 = target: T1, FLI1 (Homo sapiens, UniProt Q01543 1-452)
# T1 sequence: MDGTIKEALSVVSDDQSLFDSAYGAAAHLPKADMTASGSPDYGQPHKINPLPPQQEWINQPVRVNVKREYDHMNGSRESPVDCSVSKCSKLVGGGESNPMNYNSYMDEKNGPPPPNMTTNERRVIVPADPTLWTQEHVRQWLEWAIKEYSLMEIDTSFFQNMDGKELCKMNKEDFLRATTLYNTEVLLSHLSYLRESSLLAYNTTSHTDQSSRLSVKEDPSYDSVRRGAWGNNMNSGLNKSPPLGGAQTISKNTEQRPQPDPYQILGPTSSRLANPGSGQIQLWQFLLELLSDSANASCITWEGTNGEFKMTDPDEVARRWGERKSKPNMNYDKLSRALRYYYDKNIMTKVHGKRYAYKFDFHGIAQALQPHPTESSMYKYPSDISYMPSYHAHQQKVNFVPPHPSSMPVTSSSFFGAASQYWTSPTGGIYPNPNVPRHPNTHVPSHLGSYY
# How it was run: (§1)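 After expression in yeast as GST fusions, human transcription factors were bound to glutathione beads, DNA-barcoded and mixed with a tag-only sample. The pools were incubated with 200 nmole of a 16-mer random double-stranded DNA library in Tris/NaCl/DTT/glycerol buffer (30 min, room temperature), washed and crosslinked with 0.1% formaldehyde. Proximity ligation with BsaI/T4 ligase ran for 1 h at 37 °C, before PCR amplification and sequencing on an Illumina NextSeq500. Binding signal is a hexamer's read frequency for a factor divided by its frequency for the tag-only sample.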
# ELK1 = target: T2, ELK1 (Homo sapiens, UniProt P19419 1-428)
# T2 sequence: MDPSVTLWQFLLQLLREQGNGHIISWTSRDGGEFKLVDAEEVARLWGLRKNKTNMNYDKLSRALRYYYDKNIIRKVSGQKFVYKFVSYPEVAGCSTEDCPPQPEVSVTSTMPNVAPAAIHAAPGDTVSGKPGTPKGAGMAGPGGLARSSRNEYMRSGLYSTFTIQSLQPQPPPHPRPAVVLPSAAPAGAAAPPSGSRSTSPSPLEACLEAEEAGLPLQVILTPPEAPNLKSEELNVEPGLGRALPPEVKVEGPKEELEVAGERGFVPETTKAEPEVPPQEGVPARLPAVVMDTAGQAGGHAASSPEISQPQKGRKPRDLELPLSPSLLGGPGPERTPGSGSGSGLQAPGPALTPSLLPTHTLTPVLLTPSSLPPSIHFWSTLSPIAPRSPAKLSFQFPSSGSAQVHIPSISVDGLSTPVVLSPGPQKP
# How it was run: as §1
# GABPA = target: T3, GABPA (Homo sapiens, UniProt Q06546 1-454)
# T3 sequence: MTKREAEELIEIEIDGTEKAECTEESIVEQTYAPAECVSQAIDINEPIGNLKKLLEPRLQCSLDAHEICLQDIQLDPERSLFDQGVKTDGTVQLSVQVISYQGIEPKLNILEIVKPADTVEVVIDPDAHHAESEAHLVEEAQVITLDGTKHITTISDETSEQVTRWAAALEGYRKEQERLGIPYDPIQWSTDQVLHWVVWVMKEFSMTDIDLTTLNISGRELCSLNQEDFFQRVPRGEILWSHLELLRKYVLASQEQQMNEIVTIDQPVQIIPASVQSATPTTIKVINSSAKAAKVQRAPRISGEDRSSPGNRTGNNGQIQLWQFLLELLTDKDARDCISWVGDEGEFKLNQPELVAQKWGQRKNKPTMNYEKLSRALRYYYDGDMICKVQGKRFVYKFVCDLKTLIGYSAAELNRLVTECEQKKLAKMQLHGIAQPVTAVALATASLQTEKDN
# How it was run: as §1
# ERG = target: T4, ERG (Homo sapiens, UniProt P11308 1-479)
# T4 sequence: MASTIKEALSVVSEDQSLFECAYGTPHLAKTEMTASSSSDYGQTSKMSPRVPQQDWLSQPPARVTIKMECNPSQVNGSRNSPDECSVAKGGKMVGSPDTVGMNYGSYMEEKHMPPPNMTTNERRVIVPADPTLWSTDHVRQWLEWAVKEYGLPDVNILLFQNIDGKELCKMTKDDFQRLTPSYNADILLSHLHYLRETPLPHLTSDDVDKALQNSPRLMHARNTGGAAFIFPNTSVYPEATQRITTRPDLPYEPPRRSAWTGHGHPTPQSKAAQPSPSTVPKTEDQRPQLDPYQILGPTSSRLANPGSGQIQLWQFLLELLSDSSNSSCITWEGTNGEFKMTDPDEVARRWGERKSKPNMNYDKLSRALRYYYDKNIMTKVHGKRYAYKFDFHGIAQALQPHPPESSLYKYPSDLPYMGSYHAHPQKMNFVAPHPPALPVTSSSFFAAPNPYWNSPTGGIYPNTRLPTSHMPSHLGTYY
# How it was run: as §1
# ELF1 = ELF1 (Homo sapiens, UniProt P32519 1-619)
# How it was run: as §1
# EHF = target: T5, EHF (Homo sapiens, UniProt Q9NZC4 1-300)
# T5 sequence: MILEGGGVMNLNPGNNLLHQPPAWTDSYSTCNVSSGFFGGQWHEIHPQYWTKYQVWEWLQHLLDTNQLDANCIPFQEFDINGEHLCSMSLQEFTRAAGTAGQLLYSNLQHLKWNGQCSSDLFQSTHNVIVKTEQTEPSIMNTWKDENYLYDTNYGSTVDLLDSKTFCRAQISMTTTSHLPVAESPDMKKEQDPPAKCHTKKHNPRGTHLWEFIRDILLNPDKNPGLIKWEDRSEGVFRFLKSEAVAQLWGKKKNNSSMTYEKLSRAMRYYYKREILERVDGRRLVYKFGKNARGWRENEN
# How it was run: as §1
# SPI1 = SPI1 (Homo sapiens, UniProt P17947 1-270)
# How it was run: as §1
# SPIB = SPIB (Homo sapiens, UniProt Q01892 1-262)
# How it was run: as §1
# ELK3 = target: T6, ELK3 (Homo sapiens, UniProt P41970 1-407)
# T6 sequence: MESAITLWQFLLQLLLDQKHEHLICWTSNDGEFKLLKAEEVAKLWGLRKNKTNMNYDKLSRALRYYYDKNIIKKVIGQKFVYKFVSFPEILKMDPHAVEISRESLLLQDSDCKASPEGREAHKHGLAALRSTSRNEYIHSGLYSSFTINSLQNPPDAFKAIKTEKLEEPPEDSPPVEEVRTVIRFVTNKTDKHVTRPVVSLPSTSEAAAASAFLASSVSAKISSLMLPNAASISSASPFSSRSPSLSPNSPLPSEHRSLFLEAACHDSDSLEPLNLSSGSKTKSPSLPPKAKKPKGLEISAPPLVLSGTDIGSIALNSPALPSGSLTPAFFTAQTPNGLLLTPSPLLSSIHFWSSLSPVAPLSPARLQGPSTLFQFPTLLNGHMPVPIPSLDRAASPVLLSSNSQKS
# How it was run: as §1
# FEV = target: T7, FEV (Homo sapiens, UniProt Q99581 1-238)
# T7 sequence: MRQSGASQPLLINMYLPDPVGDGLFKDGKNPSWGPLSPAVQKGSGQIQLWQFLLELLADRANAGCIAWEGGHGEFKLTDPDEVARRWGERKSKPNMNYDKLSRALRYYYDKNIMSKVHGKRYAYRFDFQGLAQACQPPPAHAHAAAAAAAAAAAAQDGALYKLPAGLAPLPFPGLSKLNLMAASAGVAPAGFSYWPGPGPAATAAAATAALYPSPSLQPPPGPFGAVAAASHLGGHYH
# How it was run: as §1
# ETV5 = ETV5 (Homo sapiens, UniProt P41161 1-510)
# How it was run: as §1
# SPIC = target: T8, SPIC (Homo sapiens, UniProt Q8N5J4 1-248)
# T8 sequence: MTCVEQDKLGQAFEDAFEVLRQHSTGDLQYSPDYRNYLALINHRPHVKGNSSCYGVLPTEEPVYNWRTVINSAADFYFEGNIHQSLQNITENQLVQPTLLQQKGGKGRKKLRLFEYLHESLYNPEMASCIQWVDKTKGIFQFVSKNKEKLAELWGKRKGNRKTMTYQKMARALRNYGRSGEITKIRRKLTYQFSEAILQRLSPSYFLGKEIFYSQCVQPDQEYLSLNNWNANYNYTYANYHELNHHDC
# How it was run: as §1
# ELF4 = ELF4 (Homo sapiens, UniProt Q99607 1-663)
# How it was run: as §1
# ELK4 = target: T9, ELK4 (Homo sapiens, UniProt P28324-2 1-405)
# T9 sequence: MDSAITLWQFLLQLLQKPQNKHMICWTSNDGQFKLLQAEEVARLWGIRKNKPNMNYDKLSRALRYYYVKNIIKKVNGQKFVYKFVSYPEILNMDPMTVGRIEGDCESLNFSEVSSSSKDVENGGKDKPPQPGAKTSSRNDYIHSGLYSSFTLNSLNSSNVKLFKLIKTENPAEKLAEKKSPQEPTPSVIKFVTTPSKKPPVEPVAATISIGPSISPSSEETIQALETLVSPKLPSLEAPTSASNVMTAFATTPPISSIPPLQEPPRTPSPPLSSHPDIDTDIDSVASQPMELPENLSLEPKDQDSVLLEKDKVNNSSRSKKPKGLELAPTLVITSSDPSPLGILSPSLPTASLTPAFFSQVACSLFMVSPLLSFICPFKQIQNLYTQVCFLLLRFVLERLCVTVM
# How it was run: as §1
# ETV2 = target: T10, ETV2 (Homo sapiens, UniProt O00321 1-342)
# T10 sequence: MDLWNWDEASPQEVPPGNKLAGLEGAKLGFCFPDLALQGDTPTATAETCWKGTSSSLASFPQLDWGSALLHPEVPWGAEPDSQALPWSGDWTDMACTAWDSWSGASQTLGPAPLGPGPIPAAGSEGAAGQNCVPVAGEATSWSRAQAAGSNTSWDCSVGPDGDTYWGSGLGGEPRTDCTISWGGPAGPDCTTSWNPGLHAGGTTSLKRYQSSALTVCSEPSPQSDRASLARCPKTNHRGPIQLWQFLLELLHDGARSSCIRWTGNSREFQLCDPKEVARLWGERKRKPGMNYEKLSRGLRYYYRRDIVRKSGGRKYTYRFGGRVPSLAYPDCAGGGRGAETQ
# How it was run: as §1
# ELF3 = target: T11, ELF3 (Homo sapiens, UniProt P78545 1-371)
# T11 sequence: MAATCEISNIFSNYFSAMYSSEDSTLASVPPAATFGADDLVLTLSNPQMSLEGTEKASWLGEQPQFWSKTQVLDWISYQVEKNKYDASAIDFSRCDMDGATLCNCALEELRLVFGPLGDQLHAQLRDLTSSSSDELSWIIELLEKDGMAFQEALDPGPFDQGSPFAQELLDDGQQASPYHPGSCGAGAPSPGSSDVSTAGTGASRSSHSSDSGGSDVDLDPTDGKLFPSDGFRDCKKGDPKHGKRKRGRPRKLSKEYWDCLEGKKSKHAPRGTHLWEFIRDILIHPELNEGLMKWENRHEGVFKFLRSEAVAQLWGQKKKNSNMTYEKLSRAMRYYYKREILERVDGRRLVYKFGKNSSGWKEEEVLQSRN
# How it was run: as §1
# ETV1 = ETV1 (Homo sapiens, UniProt P50549 1-477)
# How it was run: as §1
# ETV1, sequence (P50549 whole entry): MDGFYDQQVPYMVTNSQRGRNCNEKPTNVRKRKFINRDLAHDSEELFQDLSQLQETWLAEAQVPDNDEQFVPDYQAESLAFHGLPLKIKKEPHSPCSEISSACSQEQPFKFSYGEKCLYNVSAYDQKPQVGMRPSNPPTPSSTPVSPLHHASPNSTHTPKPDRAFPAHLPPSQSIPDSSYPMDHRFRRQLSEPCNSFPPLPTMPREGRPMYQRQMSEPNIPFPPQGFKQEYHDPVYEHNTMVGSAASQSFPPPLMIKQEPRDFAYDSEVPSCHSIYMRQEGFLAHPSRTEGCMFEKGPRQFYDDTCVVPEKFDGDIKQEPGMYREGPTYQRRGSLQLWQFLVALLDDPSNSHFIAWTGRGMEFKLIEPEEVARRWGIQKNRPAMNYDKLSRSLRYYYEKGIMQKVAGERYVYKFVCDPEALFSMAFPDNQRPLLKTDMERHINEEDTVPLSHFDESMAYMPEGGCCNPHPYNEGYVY
# ELF4, sequence (Q99607 whole entry): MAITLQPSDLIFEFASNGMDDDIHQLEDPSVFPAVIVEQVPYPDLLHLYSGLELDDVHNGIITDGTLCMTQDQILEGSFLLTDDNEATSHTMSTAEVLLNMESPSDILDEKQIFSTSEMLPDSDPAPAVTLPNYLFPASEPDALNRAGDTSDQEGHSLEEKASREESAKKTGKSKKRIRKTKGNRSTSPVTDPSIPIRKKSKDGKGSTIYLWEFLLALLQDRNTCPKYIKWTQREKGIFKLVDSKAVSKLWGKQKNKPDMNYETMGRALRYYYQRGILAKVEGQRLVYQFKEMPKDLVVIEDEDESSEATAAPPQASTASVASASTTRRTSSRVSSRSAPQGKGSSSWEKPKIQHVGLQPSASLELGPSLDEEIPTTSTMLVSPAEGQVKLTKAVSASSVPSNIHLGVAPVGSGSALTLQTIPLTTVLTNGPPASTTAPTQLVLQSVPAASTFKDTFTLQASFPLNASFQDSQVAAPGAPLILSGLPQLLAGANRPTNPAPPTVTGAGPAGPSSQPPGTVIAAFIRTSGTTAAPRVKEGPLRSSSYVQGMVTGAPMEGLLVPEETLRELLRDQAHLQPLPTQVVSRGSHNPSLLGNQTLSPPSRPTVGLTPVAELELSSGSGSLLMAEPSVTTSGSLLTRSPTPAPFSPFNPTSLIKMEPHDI
# SPIB, sequence (Q01892 whole entry): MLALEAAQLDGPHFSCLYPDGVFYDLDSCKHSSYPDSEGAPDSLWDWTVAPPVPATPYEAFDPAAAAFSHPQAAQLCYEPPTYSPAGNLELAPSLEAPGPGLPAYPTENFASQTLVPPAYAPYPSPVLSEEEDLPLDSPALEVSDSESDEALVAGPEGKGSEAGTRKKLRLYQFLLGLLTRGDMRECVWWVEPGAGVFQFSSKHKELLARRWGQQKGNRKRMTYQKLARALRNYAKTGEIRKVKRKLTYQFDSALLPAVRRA
# ETV5, sequence (P41161 whole entry): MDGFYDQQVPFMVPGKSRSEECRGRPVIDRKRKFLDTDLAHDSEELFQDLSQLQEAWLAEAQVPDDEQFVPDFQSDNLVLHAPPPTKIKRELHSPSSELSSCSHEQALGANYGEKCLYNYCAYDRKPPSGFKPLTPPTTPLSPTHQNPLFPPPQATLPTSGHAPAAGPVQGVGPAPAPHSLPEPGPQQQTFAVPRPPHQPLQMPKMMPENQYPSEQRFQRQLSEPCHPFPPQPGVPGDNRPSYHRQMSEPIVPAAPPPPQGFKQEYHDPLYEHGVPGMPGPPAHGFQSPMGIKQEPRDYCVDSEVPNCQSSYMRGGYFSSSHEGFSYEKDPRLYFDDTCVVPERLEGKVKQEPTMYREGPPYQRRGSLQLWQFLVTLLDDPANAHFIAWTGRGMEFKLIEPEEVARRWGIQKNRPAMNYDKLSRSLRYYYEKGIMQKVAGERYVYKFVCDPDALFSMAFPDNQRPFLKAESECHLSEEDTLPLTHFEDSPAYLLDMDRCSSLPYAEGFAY
# ELF1, sequence (P32519 whole entry): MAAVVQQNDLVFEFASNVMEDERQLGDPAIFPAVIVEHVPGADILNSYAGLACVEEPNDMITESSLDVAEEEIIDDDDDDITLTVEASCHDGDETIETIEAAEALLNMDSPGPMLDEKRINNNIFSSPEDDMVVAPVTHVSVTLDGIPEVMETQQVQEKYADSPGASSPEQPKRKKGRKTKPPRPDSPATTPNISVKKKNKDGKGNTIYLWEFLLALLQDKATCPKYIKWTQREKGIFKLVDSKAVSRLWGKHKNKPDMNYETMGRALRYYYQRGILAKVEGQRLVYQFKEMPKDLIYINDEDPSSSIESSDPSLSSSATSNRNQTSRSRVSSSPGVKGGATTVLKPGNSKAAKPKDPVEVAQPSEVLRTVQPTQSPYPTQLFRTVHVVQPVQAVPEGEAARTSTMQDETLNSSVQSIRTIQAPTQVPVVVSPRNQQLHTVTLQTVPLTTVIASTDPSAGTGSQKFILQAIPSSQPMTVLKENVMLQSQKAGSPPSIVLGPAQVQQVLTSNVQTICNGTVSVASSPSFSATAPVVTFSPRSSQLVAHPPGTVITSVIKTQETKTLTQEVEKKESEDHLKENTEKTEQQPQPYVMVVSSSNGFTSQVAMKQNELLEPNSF
sequence,measurement,setting,value
AGGAAG,binding signal,FLI1,"1.24 fold enrichment (6-mer frequency, TF over GST control)"
same,binding signal,ELK1,"1.32 fold enrichment (6-mer frequency, TF over GST control)"
same,binding signal,GABPA,"1.24 fold enrichment (6-mer frequency, TF over GST control)"
same,binding signal,ERG,"1.63 fold enrichment (6-mer frequency, TF over GST control)"
same,binding signal,ELF1,"1.23 fold enrichment (6-mer frequency, TF over GST control)"
same,binding signal,EHF,"1.57 fold enrichment (6-mer frequency, TF over GST control)"
same,binding signal,SPI1,"2.12 fold enrichment (6-mer frequency, TF over GST control)"
same,binding signal,SPIB,"1.44 fold enrichment (6-mer frequency, TF over GST control)"
same,binding signal,ELK3,"1.26 fold enrichment (6-mer frequency, TF over GST control)"
same,binding signal,FEV,"1.24 fold enrichment (6-mer frequency, TF over GST control)"
same,binding signal,ETV5,"1.44 fold enrichment (6-mer frequency, TF over GST control)"
same,binding signal,SPIC,"1.51 fold enrichment (6-mer frequency, TF over GST control)"
same,binding signal,ELF4,"1.21 fold enrichment (6-mer frequency, TF over GST control)"
same,binding signal,ELK4,"1.11 fold enrichment (6-mer frequency, TF over GST control)"
same,binding signal,ETV2,"1.4 fold enrichment (6-mer frequency, TF over GST control)"
same,binding signal,ELF3,"1.52 fold enrichment (6-mer frequency, TF over GST control)"
same,binding signal,ETV1,"1.5 fold enrichment (6-mer frequency, TF over GST control)"
